Experimental data from PubChem BioAssay (NCATS).
Records with an inconclusive call do not appear. Entries that show only a call come without a potency. The source made the active and inactive calls. Unless noted, calls come from the whole dose curve; as a rule, active = well fitted curve in the direction sought with a large enough effect; inconclusive = small, poorly fitted or top-dose-only effect, or another doubt; inactive = no such curve, though single readings can be large; an effect the other way counts as inactive or inconclusive. Where a SMILES comes first, the peptide text is derived from it. [ ]: non-standard residue; d: D form. pGlu = O=C1CC[C@@H](C(=O)O)N1; Thz = O=C(O)[C@@H]1CSCN1

Key:
[1] = qHTS assay for small molecule antagonists of retinoid X receptor alpha signaling (AID 588546; active = well fitted inhibition curve with a large enough effect in the signal ratio, with a control signal flat, not every such curve was filed as active; the % refers to the signal ratio;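 note: cells stimulated with 9-cis-retinoic acid as agonist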); details: HEK293T RXRa-UAS-bla, beta-lactamase ratio, antagonist mode; measured here: W530 green channel, cytotoxicity proxy
Method in brief: (§1)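 Beta-lactamase reporter inhibition, read as CCF4 fluorescence ratio (ex 405, em 460/530 nm) after 2 h at RT. HEK293T UAS-bla cells, 2500/well, were stimulated with 9-cis-RA at 500 or 100 nM final alongside test compound for 18 h at 37 C.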

[2] = target: Retinoic acid receptor RXR-alpha (Homo sapiens) (UniProt P19793); assay: as above; details: HEK293T RXRa-UAS-bla, beta-lactamase ratio, antagonist mode
Method in brief: as §1

[3] = target: Voltage-gated inwardly rectifying potassium channel KCNH2 (Homo sapiens) (UniProt Q12809); assay: qHTS Assay for Small Molecule Inhibitors of the Human hERG Channel Activity (AID 588834); details: U2OS BacMam hERG, FluxOR thallium flux fluorescence; series mostly up to 46.1 µM;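 note: lower thallium flux fluorescence means stronger hERG block; nearly all actives have a fitted effect of over 50% in size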; note: potency is the fitted concentration of half-maximal effect
Method in brief: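 U2OS cells transduced with hERG via BacMam (MOI ~100), plated 2000/well, loaded with FluxOR thallium dye, compound ~10 min, then stimulation buffer; fluorescence decrease read kinetically; AC50 from Hill fits.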

[4] = qHTS for Inhibitors of the vitamin D receptor (VDR): Hit Validation using a Texas Red Assay (AID 602201); details: VDR coregulator binding, Texas Red fluorescence polarization; agonist-bound VDR ligand-binding domain; note: potency is the fitted concentration of half-maximal effect
Method in brief: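 Fluorescence polarization (Ex 595/Em 615 nm) of Texas Red (7 nM) with 1.5 uM VDR-LBD and LG19078 (final concentrations). Compounds were incubated for 2 hours at room temperature.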

[5] = target: Luciferin 4-monooxygenase (Photinus pyralis) (UniProt P08659); assay: Biochemical firefly luciferase enzyme assay for NPC (AID 624030); note: nearly all actives have a fitted effect of over 70% in size; note: potency is the fitted concentration of half-maximal effect; details: purified P. pyralis luciferase, luminescence, 5 min; series mostly up to 58.6 µM
Method in brief: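 Counter-screen for direct inhibition of the luciferase enzyme by approved-drug library compounds, run at 10 nM enzyme in 50 mM Tris acetate (final). Luminescence was read within 5 min of enzyme-buffer addition and normalized to PTC124 versus DMSO (0%).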

[6] = S16 Schwann cell viability assay (CellTiter-Glo assay) (AID 624031); details: S16 rat Schwann cells viability, 24 h; series mostly up to 57.5 µM; note: nearly all actives have a fitted effect of over 70% in size; note: potency is the fitted concentration of half-maximal effect
Method in brief: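 Native S16 rat Schwann cells in DMEM/10% FBS without phenol red were incubated overnight, then exposed to compounds for 24 h at 37 °C/5% CO2. Viability was read as ATP luminescence (CellTiter-Glo), normalized to no-cell wells and DMSO (0%).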

[7] = S16 Schwann cell PMP22 intronic element firefly luciferase assay (AID 624032); details: S16 rat Schwann cells, PMP22 element FLuc, 24 h; series mostly up to 57.5 µM; note: nearly all actives have a fitted effect of over 30% in size; note: potency is the fitted concentration of half-maximal effect
Method in brief: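 Rat S16 Schwann cells stably carrying a PMP22 intronic element-driven Fluc reporter were seeded overnight, then exposed to compounds for 24 h at 37 °C. Luminescence was normalized to PTC124 (positive control) and DMSO (0% activity).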

[8] = S16 Schwann cell PMP22 intronic element beta-lactamase assay (AID 624044; calls by dose curve; note: nearly all actives have a fitted effect of over 15% in size; note: potency is the fitted concentration of half-maximal effect); details: S16 rat Schwann cells, PMP22 element beta-lactamase FRET, 24 h; series mostly up to 38.3 µM
Method in brief: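 Rat S16 Schwann cells with beta-Lac driven by a PMP22 intronic element, compound-treated 24 h at 37 °C. LiveBLAzer FRET B/G read: 460 nm normalized to potassium clavulanate vs DMSO; 535 nm FRET as viability; concentration-effect curves classified.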

Sequence of Luciferin 4-monooxygenase (Photinus pyralis) (P08659 whole entry, looked up): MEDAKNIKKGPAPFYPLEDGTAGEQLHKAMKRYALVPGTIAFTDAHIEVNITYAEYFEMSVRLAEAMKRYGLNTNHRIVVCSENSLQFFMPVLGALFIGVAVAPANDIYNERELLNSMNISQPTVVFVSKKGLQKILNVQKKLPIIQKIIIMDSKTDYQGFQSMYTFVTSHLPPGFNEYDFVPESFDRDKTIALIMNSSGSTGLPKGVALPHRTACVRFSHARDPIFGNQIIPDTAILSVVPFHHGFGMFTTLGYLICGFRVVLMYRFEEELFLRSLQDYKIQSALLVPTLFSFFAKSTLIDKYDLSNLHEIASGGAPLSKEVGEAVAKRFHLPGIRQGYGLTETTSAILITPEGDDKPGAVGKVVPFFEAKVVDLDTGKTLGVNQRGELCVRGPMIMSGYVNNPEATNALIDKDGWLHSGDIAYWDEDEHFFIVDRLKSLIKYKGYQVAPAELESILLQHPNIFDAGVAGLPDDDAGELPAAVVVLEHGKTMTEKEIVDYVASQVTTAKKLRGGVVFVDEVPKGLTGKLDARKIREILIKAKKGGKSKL
Sequence of Voltage-gated inwardly rectifying potassium channel KCNH2 (Homo sapiens) (Q12809 whole entry, looked up): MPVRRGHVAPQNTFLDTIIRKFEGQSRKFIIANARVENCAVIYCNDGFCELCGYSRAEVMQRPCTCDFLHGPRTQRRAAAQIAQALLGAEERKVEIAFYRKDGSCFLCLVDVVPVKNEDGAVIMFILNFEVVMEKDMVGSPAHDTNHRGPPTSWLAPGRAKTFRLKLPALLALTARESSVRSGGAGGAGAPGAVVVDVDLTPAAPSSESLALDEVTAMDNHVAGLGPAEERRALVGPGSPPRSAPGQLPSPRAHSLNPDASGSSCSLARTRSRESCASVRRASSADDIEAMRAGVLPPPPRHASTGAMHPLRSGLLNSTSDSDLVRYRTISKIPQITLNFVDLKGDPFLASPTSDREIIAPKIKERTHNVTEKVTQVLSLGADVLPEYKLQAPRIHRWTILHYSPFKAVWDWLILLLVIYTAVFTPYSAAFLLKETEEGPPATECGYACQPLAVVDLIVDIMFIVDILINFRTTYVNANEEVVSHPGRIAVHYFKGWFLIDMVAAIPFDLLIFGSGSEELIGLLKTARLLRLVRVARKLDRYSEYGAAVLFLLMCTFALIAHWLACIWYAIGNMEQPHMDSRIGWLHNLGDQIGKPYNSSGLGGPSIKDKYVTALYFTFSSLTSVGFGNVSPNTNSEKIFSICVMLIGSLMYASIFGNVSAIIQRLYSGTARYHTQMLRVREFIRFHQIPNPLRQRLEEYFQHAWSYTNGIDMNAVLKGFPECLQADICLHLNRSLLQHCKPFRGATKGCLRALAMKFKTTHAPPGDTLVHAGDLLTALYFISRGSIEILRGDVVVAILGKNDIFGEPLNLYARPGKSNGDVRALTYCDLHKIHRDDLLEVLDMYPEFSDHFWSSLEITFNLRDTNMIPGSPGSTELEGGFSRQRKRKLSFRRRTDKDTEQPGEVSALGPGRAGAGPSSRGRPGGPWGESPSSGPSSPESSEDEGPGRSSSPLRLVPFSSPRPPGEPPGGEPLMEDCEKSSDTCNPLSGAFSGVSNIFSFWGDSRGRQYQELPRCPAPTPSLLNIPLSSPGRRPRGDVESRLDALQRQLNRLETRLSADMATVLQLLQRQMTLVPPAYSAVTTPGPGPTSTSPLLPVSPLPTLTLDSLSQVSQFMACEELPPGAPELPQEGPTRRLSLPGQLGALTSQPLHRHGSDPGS
Sequence of Retinoic acid receptor RXR-alpha (Homo sapiens) (P19793 whole entry, looked up): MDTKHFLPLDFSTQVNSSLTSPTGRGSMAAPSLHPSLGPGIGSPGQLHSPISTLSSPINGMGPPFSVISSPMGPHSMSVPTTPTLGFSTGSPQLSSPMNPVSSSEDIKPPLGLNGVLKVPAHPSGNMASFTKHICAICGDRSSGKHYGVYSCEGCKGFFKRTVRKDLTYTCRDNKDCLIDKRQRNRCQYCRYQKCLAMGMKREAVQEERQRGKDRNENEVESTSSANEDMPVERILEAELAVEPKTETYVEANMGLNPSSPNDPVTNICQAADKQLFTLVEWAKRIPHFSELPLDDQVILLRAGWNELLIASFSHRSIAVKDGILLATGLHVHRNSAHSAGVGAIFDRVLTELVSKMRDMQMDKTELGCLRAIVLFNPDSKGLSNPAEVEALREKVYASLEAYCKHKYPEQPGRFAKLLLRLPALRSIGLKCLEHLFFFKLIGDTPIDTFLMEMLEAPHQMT

CC1(C)S[C@@H]2[C@H](NC(=O)[C@H](N)c3ccccc3)C(=O)N2[C@H]1C(=O)O
max response [1]: -6.23% | max response [2]: -0.87% (inactive)

CCCCC1C(=O)N(c2ccccc2)N(c2ccc(O)cc2)C1=O (configuration not stated)
Potency [3]: inactive | Potency [4]: 15.8 µM (active)

CC1(C)S[C@@H]2[C@H](NC(=O)[C@H](NC(=O)N3CCN(S(C)(=O)=O)C3=O)c3ccccc3)C(=O)N2[C@H]1C(=O)O
Potency [3]: inactive | Potency [5]: inactive | Potency [6]: inactive | Potency [7]: inactive | Potency [8]: inactive

CN(C)CCn1nnnc1SCC1=C(C(=O)O)N2C(=O)[C@@H](NC(=O)Cc3csc(N)n3)[C@H]2SC1
Potency [3]: inactive

O=C(O)COc1ccc(C(=O)c2cccs2)c(Cl)c1Cl
Potency [3]: inactive | Potency [5]: inactive | Potency [6]: inactive | Potency [7]: inactive | Potency [8]: inactive

CC1(C)C[C@@H]1C(=O)N/C(=C\CCCCSC[C@H](N)C(=O)O)C(=O)O
Potency [3]: inactive | Potency [5]: inactive | Potency [6]: inactive | Potency [7]: inactive

Nc1ccn([C@@H]2O[C@H](CO)[C@@H](O)[C@@H]2O)c(=O)n1
Potency [3]: inactive

CCCCCC[C@@H](O)C/C=C\CCCCCCCC(=O)O
Potency [3]: inactive | Potency [5]: inactive | Potency [6]: inactive | Potency [7]: inactive | Potency [8]: inactive

CC(C(=O)O)c1ccc(C(=O)c2cccs2)cc1 (configuration not stated)
Potency [3]: inactive

Cc1cc(O)c2ccccc2c1O
Potency [3]: inactive | Potency [5]: inactive | Potency [6]: 12.8 µM (active) | Potency [7]: 25.6 µM (active) | Potency [8]: inactive

COC(=O)[C@H]1[C@H]2C[C@@H]3c4[nH]c5cc(OC)ccc5c4CCN3C[C@H]2C[C@@H](OC(=O)/C=C/c2cc(OC)c(OC)c(OC)c2)[C@@H]1OC
Potency [3]: 7.94 µM (active)

C[S+](CC[C@H](N)C(=O)O)C[C@H]1O[C@@H](n2cnc3c(N)ncnc32)[C@H](O)[C@@H]1O (some centres not stated)
Potency [3]: inactive | Potency [5]: inactive | Potency [6]: inactive

COc1cccc2c1C(=O)c1c(O)c3c(c(O)c1C2=O)C[C@@](O)(C(=O)CO)C[C@@H]3O[C@H]1C[C@H](N)[C@H](O[C@@H]2CCCCO2)[C@H](C)O1
Potency [3]: inactive

CC1(C)[C@@H](O[C@H]2O[C@H](C(=O)O)[C@@H](O)[C@H](O)[C@H]2O[C@@H]2O[C@H](C(=O)O)[C@@H](O)[C@H](O)[C@H]2O)CC[C@]2(C)[C@H]3C(=O)C=C4[C@@H]5C[C@@](C)(C(=O)O)CC[C@]5(C)CC[C@@]4(C)[C@]3(C)CC[C@@H]12
Potency [3]: inactive

COc1cc(NC(C)CCCN)c2ncccc2c1 (configuration not stated)
Potency [3]: inactive

[O-][n+]1ccccc1SSc1cccc[n+]1[O-]
Potency [3]: inactive | Potency [5]: 2.56 µM (active) | Potency [6]: 12.8 µM (active) | Potency [7]: 0.361 µM (active) | Potency [8]: 1.12 µM (active)

CN[C@H](CC(C)C)C(=O)N[C@H]1C(=O)N[C@@H](CC(N)=O)C(=O)N[C@H]2C(=O)N[C@H]3C(=O)N[C@H](C(=O)N[C@H](C(=O)O)c4cc(O)cc(O)c4-c4cc3ccc4O)[C@H](O)c3ccc(c(Cl)c3)Oc3cc2cc(c3O[C@@H]2O[C@H](CO)[C@@H](O)[C@H](O)[C@H]2O[C@H]2C[C@](C)(N)[C@H](O)[C@H](C)O2)Oc2ccc(cc2Cl)[C@H]1O
Potency [3]: inactive

CCCCC[C@H](O)/C=C/[C@@H]1[C@@H](C/C=C\CCCC(=O)O)[C@@H](O)C[C@H]1O
Potency [3]: inactive | Potency [5]: inactive | Potency [6]: inactive | Potency [7]: inactive | Potency [8]: inactive

CC[C@H]1OC(=O)[C@H](C)C(=O)[C@H](C)[C@@H](O[C@@H]2O[C@H](C)C[C@H](N(C)C)[C@H]2O)[C@](C)(OC)C[C@@H](C)C(=O)[C@H](C)[C@H]2N(CCCCn3cnc(-c4cccnc4)c3)C(=O)O[C@]12C
Potency [3]: inactive

C=C(Nc1ccc(OCC)cc1)Nc1ccc(OCC)cc1
Potency [3]: 14.1 µM (active) | Potency [5]: inactive | Potency [6]: inactive | Potency [7]: inactive | Potency [8]: inactive

CCOC(=O)c1ccccc1O
Potency [3]: inactive | Potency [5]: inactive | Potency [6]: inactive | Potency [7]: inactive | Potency [8]: inactive

CCCCCCOc1ccccc1C(N)=O
Potency [3]: inactive | Potency [5]: inactive | Potency [6]: inactive | Potency [7]: inactive | Potency [8]: inactive

CO/N=C(\C(=O)N[C@@H]1C(=O)N2C(C(=O)O)=C(COC(C)=O)CS[C@H]12)c1csc(N)n1 (stereo in doubt)
Potency [3]: inactive

Nc1ccc(C(=O)O)c(O)c1
Potency [3]: inactive | Potency [5]: inactive | Potency [6]: inactive | Potency [7]: inactive

C=C/C(C)=C/[C@@]1(C)SC(=O)C(C)=C1O
Potency [3]: inactive

CC[C@@H](C)[C@H]1O[C@]2(CC[C@@H]1C)C[C@@H]1C[C@@H](C/C=C(\C)[C@@H](O[C@H]3C[C@H](OC)[C@@H](O[C@H]4C[C@H](OC)[C@@H](O)[C@H](C)O4)[C@H](C)O3)[C@@H](C)/C=C/C=C3\CO[C@@H]4[C@H](O)C(C)=C[C@@H](C(=O)O1)[C@]34O)O2
Potency [3]: inactive

C#CC1(O)CC[C@H]2[C@@H]3CCC4=CCCC[C@@H]4[C@H]3CC[C@@]21C (some centres not stated)
Potency [3]: inactive

Clc1ccccc1-c1nc(-c2ccncc2)no1
Potency [3]: inactive | Potency [5]: 3.61 µM (active) | Potency [6]: inactive | Potency [7]: inactive

O=C(O)[C@H](CC(=O)N1C[C@H]2CCCC[C@H]2C1)Cc1ccccc1
Potency [3]: inactive | Potency [5]: inactive | Potency [6]: inactive | Potency [7]: inactive

O=C1CC[C@@H](C(=O)N2CSC[C@H]2C(=O)O)N1 ([pGlu]-[Thz]-OH)
Potency [3]: inactive | Potency [5]: inactive | Potency [6]: inactive | Potency [7]: inactive | Potency [8]: inactive

CC(=O)O[C@H]1C[C@@]2(C)[C@@H](C[C@@H](O)[C@H]3[C@@]4(C)CC[C@@H](O)[C@@H](C)[C@@H]4CC[C@@]32C)/C1=C(\CCC=C(C)C)C(=O)O
Potency [3]: inactive

O=C(O)Cc1ccc(-c2ccccc2)cc1
Potency [3]: inactive | Potency [5]: inactive | Potency [6]: inactive | Potency [7]: inactive

Oc1c(Br)cc(Br)c2cccnc12
Potency [3]: inactive | Potency [5]: inactive | Potency [6]: inactive | Potency [7]: inactive | Potency [8]: 19.9 µM (active)

COc1cc2c3cc1Oc1cc(ccc1O)C[C@@H]1c4c(cc(OC)c(O)c4Oc4ccc(cc4)C[C@@H]3N(C)CC2)CC[N+]1(C)C
Potency [3]: inactive | Potency [5]: inactive | Potency [6]: inactive | Potency [7]: inactive

CO[C@H]1C[C@@H]2CC[C@@H](C)[C@@](O)(O2)C(=O)C(=O)N2CCCC[C@H]2C(=O)O[C@H]([C@H](C)C[C@@H]2CC[C@@H](O)[C@H](OC)C2)CC(=O)[C@H](C)C=C(C)[C@@H](O)[C@@H](OC)C(=O)[C@H](C)C[C@H](C)/C=C/C=CC=C1C
Potency [3]: inactive

Cc1ccc(O)c(-n2nc3ccccc3n2)c1
Potency [3]: inactive | Potency [5]: 2.87 µM (active) | Potency [6]: inactive | Potency [7]: inactive | Potency [8]: inactive

Cc1onc(-c2c(F)cccc2Cl)c1C(=O)N[C@@H]1C(=O)N2[C@@H]1SC(C)(C)[C@@H]2C(=O)O
Potency [3]: inactive
